Most compounds without a hit are left out; they make up all but 3.6% or so of the library.
Pf apPOL inh: Pf-apPOL DNA polymerase inhibition | Recombinant Pf-apPOL, molecular beacon fluorescence, 1.5 h | inhibition, % at 10 µM | 210,000 compounds, 0.25% hits
mHTT CaM bind: mHTT-calmodulin interaction abrogation | P42858 | AlphaScreen His-mHTT/GST-CaM binding, luminescence | inhibition, % at 15 µM | AID 1671202 | 190,000 compounds, 3.6% hits;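 note: 0% = both proteins with DMSO and 100% = one protein alone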
* hit, by the source's call; i = inactive; . = no result shown. Cut-off read from the data, not from the text of the source: active = inhibition above about 50%; inactive = the rest.

SMILES | Pf apPOL inh | mHTT CaM bind
O=[N+]([O-])c1cc(Br)c(O)c(/C=C/c2ccc3cccc(O)c3n2)c1 | -11.3 | 82.8*
O=C(NC1CCCCC1)N1CCCCCC1c1cccs1 (configuration not stated) | 9.3 | -7.2
C=CCNC(=O)c1cc2c(n(-c3ccccc3)c1=O)CC(C)(C)CC2=O | -2.5 | 2.3
COCCN=C1Nc2ccccc2NC12CCCN(C(=O)Cc1ccccc1F)C2 (configuration not stated) | 2.0 | 99.9*
COc1cc(-c2nc3ccccc3c(=O)n2CC(=O)Nc2ccc(C)c(F)c2)cc(OC)c1OC | -5.7 | 2.0
COc1ccc(-n2ccn3cc(-c4ccc(Br)cc4)nc3c2=O)cc1 | -0.6 | -4.3
CN(C)c1ccc(C(=O)N2CCCC(c3ccnc(Nc4ccccc4F)n3)C2)cc1 (configuration not stated) | -3.2 | 60.2*
CCOc1ccccc1CN1C(=O)CCC1(C)C(=O)NC1CCCC(C)C1C (configuration not stated) | -10.1 | 20.0
CN(Cc1ccccc1)Cc1cncc(-c2cc3ccccc3s2)c1 | -1.6 | 79.6*
OC(COCC12CC3CC(CC(C3)C1)C2)CN1CCCC1 (configuration not stated) | -1.6 | 10.6
O=C(Nc1ccc(Br)cc1)c1nc[nH]c1C(=O)O | -2.7 | 80.0*
Cc1ccccc1NC(=O)CC#N | -0.1 | .
O=C(Nc1c(Cc2ccccc2)nc2ccccn12)C(Cl)Cl | 22.5 | 44.3
COc1cc(/C=C2/C(=O)ON=C2C)ccc1OCc1ccc(C)cc1 | -9.3 | 70.0*
O=C(Nc1ncccc1O)c1c(O)c2cccc3c2n(c1=O)CC3 | -5.0 | 52.0*
COc1ccc(C)cc1NC(=O)C1(C)Oc2cccnc2NC1=O (configuration not stated) | -7.5 | -2.4
CCC(=O)Nc1c(-c2ccc(F)c(F)c2)n[nH]c1CC | -1.6 | 7.3
CC(=O)Nc1ccc(S(=O)(=O)NCCCNc2ccc([N+](=O)[O-])cc2Cl)cc1 | -6.5 | 11.2
Cc1ccc(CN2C(=O)CC(N3CCCCC3)C2=O)cc1 (configuration not stated) | -4.5 | -3.6
CCC(=O)NC(c1ccco1)c1cc(Cl)c2cccnc2c1O (configuration not stated) | 6.1 | 100.0*
N#CC1=C(SCC(N)=O)NC(=O)CC1c1ccsc1 (configuration not stated) | 9.7 | -8.0
CSc1ccc(CNC(=O)c2cc3ccncc3n2C)cc1 | -8.0 | 1.2
Cc1ccc(S(=O)(=O)N2CC=C(c3cn(C)c4ncccc34)CC2)cc1Cl | -1.4 | 64.8*
CCc1nnc(NC(=O)c2ccc(S(=O)(=O)N(C)C)cc2)o1 | -3.9 | 24.0
O=C(N1CCN(CCn2cccn2)CC1)C1(c2cccs2)CCCC1 | -5.3 | 2.5
SMILES | Pf apPOL inh | mHTT CaM bind
Cc1ccc(S(=O)(=O)NCCCN(C)C)c(C)c1F | -3.7 | .
O=C(Nc1cc(Cl)cc(Cl)c1)c1cnn2c1NC(c1ccco1)CC2C(F)(F)F (configuration not stated) | -3.5 | 4.0
FC(F)(F)c1cccc(CN2CC(c3nc(Cc4ccccc4)no3)C2)c1 | -4.1 | 61.5*
COc1ccc(Oc2ccc(N)cc2)cc1 | -5.4 | 21.5
O=C(Nc1cccc(-c2ncon2)c1)C(Cl)(Cl)Cl | -1.7 | .
COc1cc([N+](=O)[O-])ccc1NC(=O)c1ccno1 | -0.7 | -7.3
COc1cc(C2CC(=O)Oc3c(C(CCN4CCCC(C)C4)c4ccc(N(C)C)cc4)c(OC)cc(OC)c32)cc(OC)c1OC (configuration not stated) | -4.2 | 86.2*
CSC1=NSC2=NC(=O)/C(=C\c3ccc([N+](=O)[O-])o3)C(=N)N12 | 0.5 | 100.0*
Cc1ccc(C(=O)N2CCN(c3nc(CN4CCCC4)cs3)CC2)cc1C | 14.4 | 68.9*
Cc1ccc(C2=NN(C(=O)CN3CCOCC3)C(c3ccccc3Cl)C2)cc1C (configuration not stated) | -4.3 | 24.6
COc1cc(C(=O)Nc2cccc(CCc3ccccn3)c2)cc(OC)c1OC | 0.8 | 6.0
O=[N+]([O-])c1ccc(COc2ccc(-c3[nH]ncc3-c3nc4ccccc4s3)c(O)c2)cc1 | -6.7 | 99.9*
O=C(CSc1nc2ccc(N=Cc3cc(Cl)ccc3O)cc2s1)N1CCOCC1 | 1.7 | 3.0
O=C1CC(c2ccccc2Cl)CC2=C1C(c1ccc(F)cc1)Nc1ccccc1N2 (configuration not stated) | -1.8 | 57.0*
O=C(Nc1ccccc1Br)c1cc(S(=O)(=O)N2CCCCC2)ccc1F | 2.0 | -35.0
COc1ccc(CCNC(=O)CCC(=O)N2CC3CCCN3c3ccccc32)cc1OC (configuration not stated) | -4.9 | 26.3
c1cc(CNc2ccc3c(c2)CCC3)ccn1 | -3.4 | 35.3
O=C1CCC[C@@H]2[C@H](Cc3ccccc3)[C@@H](O)C[C@@H]3CCN1[C@@H]32 | -9.1 | 1.2
O=[N+]([O-])c1cc2c(cc1CN1CCN(c3cccc(Cl)c3)CC1)OCO2 | -2.2 | 77.0*
Cn1cc2c3c(cccc31)CN(C(=O)c1cc(F)cc(F)c1)CC2 | -1.0 | 29.6
CSc1ccccc1NC(=O)NCc1ccccc1F | -15.3 | .
O=C(NCCc1ccccc1)N1CCCC1c1nc(-c2ccccc2)no1 (configuration not stated) | 0.3 | 0.5
Cc1cccc(C)c1-n1c(SCc2ccccc2)nc2ccccc2c1=O | -8.3 | .
O=S(=O)(NC1CCN(Cc2ccccc2)CC1)c1ccc2nc(-c3ccccc3)[nH]c2c1 | -12.4 | 87.0*
COc1ccc2cc(C(=O)NC(C)=O)c(=Nc3ccc(C#N)cc3)oc2c1 | 64.9* | 0.0
SMILES | Pf apPOL inh | mHTT CaM bind
O=C1C(=O)N(Cc2ccc(F)cc2)c2ccc([N+](=O)[O-])cc21 | -2.1 | 11.0
O=C(c1ccc(-c2nc(-c3ccccc3)no2)cc1)N1CCN(C2CCCCC2)CC1 | 3.7 | 1.6
COc1cc(/C=C2/C(=O)ON=C2C)ccc1OCCc1ccccc1 | 0.4 | 20.0
COc1ccccc1N1CCN(c2ncc3c(n2)CCN(Cc2ccc(Cl)cc2)C3)CC1 | 0.2 | -7.0
Cc1ccccc1C1=N/C(=C\c2cccc(Cl)c2)C(=O)O1 | 2.3 | 3.0
Cc1cccc(NC(=O)CN(C)S(=O)(=O)c2ccc3[nH]c4c(c3c2)CCCC4)c1 | 2.7 | 63.9*
COc1ccc(CNS(=O)(=O)c2ccc(F)c(C(=O)Nc3ccc(C)c(Cl)c3)c2)cc1 | -4.1 | 2.0
CCNC(=O)N1CCC(c2nc3ccncc3n2CCOC)C1 (configuration not stated) | -2.4 | -4.7
CCN1c2cc(C)ccc2-n2cccc2C12CCN(C(=O)Nc1ccc(F)cc1F)CC2 | -5.9 | 51.6*
Cc1cccc(O)c1N=Cc1cc(Br)c(O)c(Br)c1O | -3.8 | 19.0
CCCNc1cc(N2CCCC(CCC(=O)NC3CCCCC3)C2)ncn1 (configuration not stated) | -4.8 | 4.5
O=C(Nc1ccc(OC(F)(F)F)cc1)C(=O)Nc1cccc([N+](=O)[O-])c1 | -1.5 | -1.4
O=C(c1ccc(Br)cc1)c1ccc(N2CCOCC2)c([N+](=O)[O-])c1 | 0.5 | 12.5
COc1ccc(NC(=O)CC2(C)NN=C(c3ccccc3)S2)c(OC)c1 (configuration not stated) | -25.1 | 73.0*
